According to PubChem BioAssay (NCATS):
Inconclusive results are not listed. Where a call stands in place of a potency, no number is given. Active and inactive are the calls of the source. Unless noted, calls follow the shape of the dose curve; as a rule, active = well fitted curve in the direction sought with a large enough effect; inconclusive = small, poorly fitted or top-dose-only effect, or another doubt; inactive = no such curve, though single readings can be large; an effect the other way counts as inactive or inconclusive.

Legend:
[1] = Cytometric Cell-Based qHTS for Inhibitors of the mTORC1 Signaling Pathway in MEF (Tsc2-/-, p53-/-) Cells (AID 2660);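 also: Tsc2 and p53 null MEFs carrying empty vector with compound for 24 h; percent of cells above a phospho-rpS6 to PI ratio cutoff in each well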
Summary of the method: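 Immunofluorescence qHTS of rpS6 Ser235/236 phosphorylation: MEFs (Tsc2-/-, p53-/-) treated 24 h, 37 C, in DMEM + 10% FBS. Alexa-488 signal normalized to PI count, referenced to rapamycin (7.5 nM) and DMSO; PI cell number recorded for viability.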

[2] = High Content Imaging Cell-Based qHTS for Inhibitors of the mTORC1 Signaling Pathway in MEF (Tsc2-/-, p53-/-) Cells (AID 2666); conditions: at 38.3 µM (top of the series);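 also: percent of cells scored positive for phospho-rpS6 Ser235/236 immunostaining by imaging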
Summary of the method: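 Tsc2-/-, p53-/- MEFs (empty-vector stable) grown in DMEM + 10% FBS were exposed to compounds for 24 hrs at 37 degree Celsius, fixed, and stained with Alexa-488 anti-phospho-rpS6 Ser235/236 plus Hoechst. Imaging gave the percentage of positive cells per well.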

[3] = High Content Imaging Cell-Based qHTS for Inhibitors of the mTORC1 Signaling Pathway in MEF Cells (AID 2667);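 also: Tsc2-/- p53-/- MEFs stably re-expressing wild-type Tsc2 exposed 24 h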
Summary of the method: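 Tsc2-/-, p53-/- MEFs stably re-expressing WT Tsc2, grown in DMEM + 10% FBS, were treated with compounds for 24 hrs at 37 degree Celsius, fixed, and stained with Alexa-488 phospho-rpS6 Ser235/236 antibody plus Hoechst; results given as % positive cells.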

[4] = Cytometry Cell-Based qHTS for Inhibitors of the mTORC1 Signaling Pathway in MEF cells (AID 2668);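 also: Tsc2-/- p53-/- mouse embryonic fibroblasts stably re-expressing wild-type Tsc2; percent cells positive for phospho-rpS6 Ser235/236 relative to propidium iodide stain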
Summary of the method: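 In MEFs grown in DMEM + 10% FBS, a 24 hrs compound exposure preceded imaging of phospho-rpS6 Ser235/236 by laser-scanning cytometry.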

[5] = target: Ubiquitin carboxyl-terminal hydrolase 2 (Homo sapiens) (UniProt O75604); test: qHTS Validation Assay for Inhibitors of Ubiquitin-specific Protease USP2a Using CHOP2 as the Reporter (AID 463106)
Summary of the method: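 Readout was coupled fluorescence (Ex 485/Em 531 nm), read 60 min after adding 25 nM final Ub-CHOP2 and 25 nM reporter substrate. Beforehand, 10 nM final USP2 core had 30 min at RT with compound in pH 8.0 buffer. Curves were fitted after normalization to NEM and flagged for artifacts using time-zero reads.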

[6] = target: DNA polymerase III PolC-type (Bacillus subtilis (strain 168)) (UniProt P13267); test: qHTS Validation Assay for the Inhibitors of DNA Replication in Gram-Positive Bacteria (AID 485295);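 also: reconstituted holoenzyme with PolC plus beta clamp SSB and primase; PicoGreen fluorescence of double-stranded DNA made on primed circular M13 template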
Summary of the method: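 Inhibition of DNA synthesis by the reconstituted PolC holoenzyme, monitored through PicoGreen staining of dsDNA formed from ssM13Gori, dNTPs and NTPs, with compound preincubation and room-temperature reaction.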

[7] = target: Tumor susceptibility gene 101 protein (Homo sapiens) (UniProt Q99816); test: qHTS Validation Assay for Iinhibitors of HIV-1 Budding by Blocking the Interaction of PTAP/TSG101 (AID 485342; calls by dose curve)
Summary of the method: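 Compound wells held the Tsg101 binding domain (10 uM) and a FITC-conjugated PTAP peptide (50 nM) in buffer at pH 7.5 containing 0.15 M NaCl and 0.01% Tween 20; polarization was recorded after 20 min, r.t.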

[8] = target: Beta-2 adrenergic receptor (Homo sapiens) (UniProt P07550); test: qHTS validation assay of beta-arrestin-biased ligands of beta2-adrenergic receptor (AID 485366)
Summary of the method: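 Agonism was measured as beta-arrestin recruitment to recombinant beta2-AR, releasing tTA to drive luciferase. Cells were exposed for 18 hr at 37 degrees C to a series up to 46 microM. %Activity from corrected luminescence gave concentration-response curves.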

[9] = target: ATP-dependent 6-phosphofructokinase (Trypanosoma brucei brucei) (UniProt O15648); test: qHTS Validation Assay to Find Inhibitors of T. brucei phosphofructokinase (AID 485368)
Summary of the method: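 ADP-Glo luminescence, two-step: residual ATP depleted, then ADP converted to ATP for luciferase. Enzyme 1.25 nM, F6P 0.5 mM, ATP 0.1 mM, pH 8.0 TEA buffer, 45 min RT. Curves fitted and classed by quality and efficacy.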

[10] = target: Thioredoxin reductase 1, cytoplasmic (Rattus norvegicus) (UniProt O89049); test: qHTS Assay for Substrates of Mammalian Selenoprotein Thioredoxin Reductase 1 (TrxR1) (AID 488772);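 also: a drop in NADPH fluorescence below the no-compound background marks a TrxR1 substrate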
Summary of the method: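 In this dual-purpose format, potential substrates are identified from the first fluorescence read after selenite addition, not from the 8-minute delta. Rat enzyme is preincubated with NADPH and then with compound at ~22 deg C.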

[11] = target: Thioredoxin reductase 1, cytoplasmic (Rattus norvegicus) (UniProt O89049); test: qHTS Assay for Inhibitors of Mammalian Selenoprotein Thioredoxin Reductase 1 (TrxR1) (AID 488773); conditions: Potency: inhibition;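 also: drop in NADPH fluorescence over an 8 min run after selenite addition; nearly all actives have a fitted effect of over 40% in size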
Summary of the method: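 Inhibition is scored from the loss of NADPH fluorescence between first and last reads of an 8-min kinetic run. Selenite (400 uM) was the substrate, added after 15 min compound preincubation at room temperature.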

[12] = target: Flap endonuclease 1 (Homo sapiens) (UniProt P39748); test: qHTS Validation Assay for the Inhibitors of Human Flap endonuclease 1 (FEN1) (AID 488816)
Summary of the method: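 qHTS format: compounds and 10 nM FEN1 incubated 15 min at room temperature before adding 50 nM substrate. Cleavage followed by reads at 0 and 15 min; normalized data fitted to a four-parameter Hill curve.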

[13] = target: M-phase phosphoprotein 8 (Homo sapiens) (UniProt Q99549); test: qHTS Validation Assay for Inhibitors for MPP8 Chromodomain Interactions with Methylated Histone Tails (AID 488949);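 also: 50 nM MPP8 with 50 nM peptide preformed then compounds added for 30 min; AlphaScreen signal from MPP8 chromodomain bound to biotinylated H3K9me3 peptide; top concentration of the series differs between compounds; nearly all actives have a fitted effect of over 55% in size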
Summary of the method: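 Chemiluminescent proximity assay: histidine-tag capture via nickel acceptor beads, biotin peptide via streptavidin donor beads. Protein and peptide each at 50 nM, pH 7.4, with 30 min incubations at room temperature for complex formation, compound exposure and bead binding.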

[14] = target: Methanococcus maripaludis chaperonin (MmCpn) (UniProt Q6LX38); test: High-Throughput Screening for Modulators of Cytosolic Chaperonin Activity: MmCpn Primary Screen (AID 488978)
Summary of the method: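 HTRF readout (320 nm excitation, 590/665 nm emission) of ADP generated by 50 nM MmCpn hydrolysing 30 uM ATP during 10 min at 37C; compound preincubated 5 min RT.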

[15] = target: D(1A) dopamine receptor (Homo sapiens) (UniProt P21728); test: HTS Assay for Allosteric Agonists of the Human D1 Dopamine Receptor: Primary Screen for Agonists (AID 488981)
Summary of the method: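 Calcium flux in an inducible, force-coupled HEK293 Trex D1 line (overnight at 30 C): agonist mode is the 180 s kinetic read after compound; potentiator mode is the following 180 s read after dopamine at EC20.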

[16] = target: D(1A) dopamine receptor (Homo sapiens) (UniProt P21728); test: HTS Assay for Allosteric Agonists of the Human D1 Dopamine Receptor: Primary Screen for Antagonists (AID 488983);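 also: calcium flux response to an EC80 dopamine challenge measured with no-wash dye; nearly all actives have a fitted effect of over 65% in size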
Summary of the method: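 Calcium flux readout, no-wash dye, inducible HEK293 T-REx D1 line (force-coupled). Compound added after 10 s baseline, 180 s kinetic read; then dopamine at EC80, further 180 s read.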

[17] = Nrf2 qHTS screen for inhibitors: Validation (AID 493153; active = well fitted inhibition curve with a large enough effect in the main read-out, with a control signal flat, not every such curve was filed as active); conditions: viability change: measured here: cytotoxicity max response
Summary of the method: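 Concentration-response test in A549 ARE_Fluc reporter cells (5% FBS OPTI-MEM), compound exposure 18-24 h at 37°C, 5% CO2. Cell viability measured first by CellTiter-Fluor fluorescence; ARE-driven luciferase luminescence then measured as Nrf2 activity.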

[18] = qHTS for Inhibitors of Cell Surface uPA Generation: Validation Assay (AID 493164);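 also: RAW 264.7 macrophage cells exposed to compound for 18 h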
Summary of the method: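 Compounds are titrated over seven points (2.45 nM–38.3 uM final) onto pre-plated RAW 264.7 cells and incubated for 18 h. Retained intracellular ATP, measured with ATP-Lite, indicates blocked lethal factor entry.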

[19] = target: Peptidyl-prolyl cis-trans isomerase NIMA-interacting 1 (Homo sapiens) (UniProt Q13526); test: qHTS Validation Assay to Find Inhibitors of Pin1 (AID 504536; active = well fitted inhibition curve with a large enough effect in the polarisation, with a control signal flat, not every such curve was filed as active; the % refers to the polarisation)
Summary of the method: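 Fluorescence polarization competition: compounds (titration) displace HiFluor-488-labeled Pin1-1b peptide from Pin1 (0.3 uM final) in pH 7.5 HEPES buffer with DTT, 10 min at room temperature; %Activity normalized to no-enzyme wells, curves fitted.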

[20] = target: Phosphoglycerate kinase, glycosomal (Trypanosoma brucei brucei) (UniProt P07378); test: qHTS Validation Assay to Find Inhibitors of Phosphoglycerate Kinase (AID 504547)
Summary of the method: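 Luminescence end-point (Kinase-Glo Plus, 10 min) after a 60 min room-temperature coupled reaction. GAPDH at 100nM final supplies 1,3-BPG to PGK. Buffer: 100mM TEA pH 7.6, 5mM MgCl2, 0.01% Tween-20. Wells lacking PGK served as controls.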

[21] = target: phosphoglycerate mutase (Leishmania major) (UniProt Q4Q090); test: qHTS Validation Assay to Find Inhibitors of Phosphoglycerate Mutase (AID 504548);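 also: end-point luminescence from Kinase-GloPlus after the PGAM reaction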
Summary of the method: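 L. major PGAM (1.25nM final) was added to substrate buffer and pinned compound, incubated 45 minutes at room temperature, then Kinase-GloPlus added; luminescence read after 10 minutes. Buffer: 100 mM TEA pH 7.6, 5 mM MgCl2, 0.01% Tween-20.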

[22] = target: Ubiquitin carboxyl-terminal hydrolase 1 (Homo sapiens) (UniProt O94782); test: Inhibitors of USP1/UAF1: Pilot qHTS (AID 504865);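 also: rhodamine fluorescence freed from ubiquitin-rhodamine substrate followed over time; top concentration of the series differs between compounds; nearly all actives have a fitted effect of over 35% in size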
Summary of the method: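 Enzyme-free wells gave the negative control, while test wells held 1nM USP1/UAF1 preincubated with compound for 15 min at room temperature. Ub-Rho at 150nM final started the reaction, and fluorescence at 480/540 nm was recorded kinetically.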

[23] = qHTS for Inhibitors of ATXN expression: Validation of Cytotoxic Assay (AID 588349)
Summary of the method: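 Cytotoxicity counter-screen: HEK293 cells exposed to compound titrations, 72 hr, 37 degrees C. Read-out is intracellular ATP (CellTiter Glo luminescence) as a viability measure.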

[24] = qHTS for Inhibitors of ATXN expression: Validation (AID 588378); also: nearly all actives have a fitted effect of over 75% in size
Summary of the method: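 After a 2 h attachment and 24 h compound incubation, HEK293-ATXN2-FFLuc wells are read for fluorescence at 405 nm excitation/525 nm emission as a viability measure, then for Bright-Glo luminescence reflecting ATXN2 expression.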

[25] = target: Glutaminase kidney isoform, mitochondrial (Homo sapiens) (UniProt O94925); test: qHTS for Inhibitors of Glutaminase (GLS): LOPAC Validation (AID 624146);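 also: glutamate product detected by oxidase and peroxidase coupled Amplex red fluorescence gain; nearly all actives have a fitted effect of over 60% in size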
Summary of the method: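 Compounds were pin-transferred onto hKGA, after which L-glutamine (1 mM solution) and a detection mix of glutamate oxidase, HRP and Amplex Red were added. Initial and 30 min RT fluorescence reads were collected.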

[26] = qHTS of Trypanosoma Brucei Inhibitors: LOPAC Validation (AID 624147)
Summary of the method: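 Activity of T. brucei pyruvate kinase was followed by Kinase-Glo Plus luminescence after the enzyme reacted 45 min at room temperature with 130 uM ADP (final) and substrate. Test compounds were added before ADP at multiple concentrations.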

[27] = target: Glucagon-like peptide 1 receptor (Homo sapiens) (UniProt P43220); test: qHTS of GLP-1 Receptor Agonists: LOPAC Validation (AID 624148);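 also: luminescence from a luciferase reporter switched on by cAMP; higher luminescence signal means agonism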
Summary of the method: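 Agonism scored as increased luciferase luminescence driven by cAMP in HEK293 clones carrying GLP-1R. Cells settled 12 hours, received compound for 4-6 hr at 37 deg C, 5% CO2, and were read after 12 min detection reagent at RT.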

[28] = qHTS of Nrf2 Activators: LOPAC Validation (AID 624149)
Summary of the method: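 AREc32_Fluc cells, 1000/well, OPTI-MEM + 5% FBS, o/n 37 deg C 5% CO2; compound pin-transfer, 24 hr 37 deg C; Steady-Glo 30 min RT, luminescence read.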

[29] = HTS Assay for Allosteric Antagonists of the Human D2 Dopamine Receptor: Hit Validation in HTRF (AID 624455)
Summary of the method: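 HTRF read-out; cells stably expressing D1 receptor; hits scored for inhibition of D1-mediated response. Primary screen: calcium flux, force-coupled inducible Hek293 Trex D2 line, antagonism vs EC80 dopamine.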

Chain of D(1A) dopamine receptor (Homo sapiens) (P21728 whole entry, looked up): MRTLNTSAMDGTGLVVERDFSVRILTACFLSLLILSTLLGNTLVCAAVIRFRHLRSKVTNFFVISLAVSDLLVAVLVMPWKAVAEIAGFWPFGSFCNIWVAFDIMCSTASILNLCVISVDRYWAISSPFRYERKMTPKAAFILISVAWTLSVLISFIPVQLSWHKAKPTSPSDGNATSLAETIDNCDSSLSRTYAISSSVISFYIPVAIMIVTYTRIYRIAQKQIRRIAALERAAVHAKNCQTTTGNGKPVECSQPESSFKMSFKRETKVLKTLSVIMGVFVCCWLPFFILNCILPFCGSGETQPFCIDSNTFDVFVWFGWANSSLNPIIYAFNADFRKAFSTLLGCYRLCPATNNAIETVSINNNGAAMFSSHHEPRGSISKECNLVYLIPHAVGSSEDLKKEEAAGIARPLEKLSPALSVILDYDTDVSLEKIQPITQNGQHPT
Chain of Thioredoxin reductase 1, cytoplasmic (Rattus norvegicus) (O89049 whole entry, looked up): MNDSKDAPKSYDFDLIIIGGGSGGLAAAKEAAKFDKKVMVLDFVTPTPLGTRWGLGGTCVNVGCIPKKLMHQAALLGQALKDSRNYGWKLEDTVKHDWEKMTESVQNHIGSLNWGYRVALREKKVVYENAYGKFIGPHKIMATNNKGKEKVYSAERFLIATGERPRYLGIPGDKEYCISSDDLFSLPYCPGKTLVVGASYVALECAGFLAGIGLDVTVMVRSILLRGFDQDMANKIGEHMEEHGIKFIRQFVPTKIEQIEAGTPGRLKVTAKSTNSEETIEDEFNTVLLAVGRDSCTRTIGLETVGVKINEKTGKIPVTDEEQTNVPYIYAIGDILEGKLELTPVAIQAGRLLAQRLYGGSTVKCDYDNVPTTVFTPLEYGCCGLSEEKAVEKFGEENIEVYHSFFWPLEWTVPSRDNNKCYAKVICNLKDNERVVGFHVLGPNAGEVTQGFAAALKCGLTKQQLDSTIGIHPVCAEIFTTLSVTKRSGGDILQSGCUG
Chain of Methanococcus maripaludis chaperonin (MmCpn) (Q6LX38 1-543): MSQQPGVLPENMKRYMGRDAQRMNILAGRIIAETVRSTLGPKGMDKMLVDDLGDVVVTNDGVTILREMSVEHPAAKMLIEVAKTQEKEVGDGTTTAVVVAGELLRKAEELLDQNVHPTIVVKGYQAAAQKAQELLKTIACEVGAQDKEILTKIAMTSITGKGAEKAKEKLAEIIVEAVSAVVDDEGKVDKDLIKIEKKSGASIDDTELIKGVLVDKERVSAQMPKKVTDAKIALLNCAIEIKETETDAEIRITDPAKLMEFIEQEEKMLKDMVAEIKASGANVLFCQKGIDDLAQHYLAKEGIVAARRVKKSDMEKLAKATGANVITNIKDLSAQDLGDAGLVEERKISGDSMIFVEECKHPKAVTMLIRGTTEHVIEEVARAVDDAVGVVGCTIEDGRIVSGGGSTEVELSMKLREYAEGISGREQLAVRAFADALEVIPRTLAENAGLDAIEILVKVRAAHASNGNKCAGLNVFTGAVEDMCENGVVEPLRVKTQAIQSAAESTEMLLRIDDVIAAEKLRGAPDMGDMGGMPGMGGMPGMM
Chain of Glucagon-like peptide 1 receptor (Homo sapiens) (P43220 whole entry, looked up): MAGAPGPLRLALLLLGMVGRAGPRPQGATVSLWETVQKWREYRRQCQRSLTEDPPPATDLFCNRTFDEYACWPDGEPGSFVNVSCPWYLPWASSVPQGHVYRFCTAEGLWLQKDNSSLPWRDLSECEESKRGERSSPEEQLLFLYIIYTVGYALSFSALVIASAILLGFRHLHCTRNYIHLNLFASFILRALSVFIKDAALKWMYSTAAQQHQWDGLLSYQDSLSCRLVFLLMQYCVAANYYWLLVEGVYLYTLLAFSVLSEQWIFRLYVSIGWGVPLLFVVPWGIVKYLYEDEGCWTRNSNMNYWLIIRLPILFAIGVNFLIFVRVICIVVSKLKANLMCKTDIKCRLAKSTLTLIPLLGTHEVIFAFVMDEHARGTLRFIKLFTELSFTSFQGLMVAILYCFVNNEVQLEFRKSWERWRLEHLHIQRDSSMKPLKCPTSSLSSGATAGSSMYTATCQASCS
Chain of ATP-dependent 6-phosphofructokinase (Trypanosoma brucei brucei) (O15648 whole entry, looked up): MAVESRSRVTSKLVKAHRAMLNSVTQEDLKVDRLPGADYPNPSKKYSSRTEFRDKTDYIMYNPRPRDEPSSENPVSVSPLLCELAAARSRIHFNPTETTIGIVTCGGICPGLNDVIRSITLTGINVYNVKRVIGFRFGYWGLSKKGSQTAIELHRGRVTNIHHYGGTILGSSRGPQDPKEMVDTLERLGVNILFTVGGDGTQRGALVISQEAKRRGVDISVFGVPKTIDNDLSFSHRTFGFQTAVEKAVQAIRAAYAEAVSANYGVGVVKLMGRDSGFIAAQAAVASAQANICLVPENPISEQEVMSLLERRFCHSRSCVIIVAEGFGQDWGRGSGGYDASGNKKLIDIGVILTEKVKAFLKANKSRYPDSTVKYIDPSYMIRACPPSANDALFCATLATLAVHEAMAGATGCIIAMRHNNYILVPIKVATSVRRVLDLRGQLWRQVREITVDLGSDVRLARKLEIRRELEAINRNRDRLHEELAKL
Chain of DNA polymerase III PolC-type (Bacillus subtilis (strain 168)) (P13267 whole entry, looked up): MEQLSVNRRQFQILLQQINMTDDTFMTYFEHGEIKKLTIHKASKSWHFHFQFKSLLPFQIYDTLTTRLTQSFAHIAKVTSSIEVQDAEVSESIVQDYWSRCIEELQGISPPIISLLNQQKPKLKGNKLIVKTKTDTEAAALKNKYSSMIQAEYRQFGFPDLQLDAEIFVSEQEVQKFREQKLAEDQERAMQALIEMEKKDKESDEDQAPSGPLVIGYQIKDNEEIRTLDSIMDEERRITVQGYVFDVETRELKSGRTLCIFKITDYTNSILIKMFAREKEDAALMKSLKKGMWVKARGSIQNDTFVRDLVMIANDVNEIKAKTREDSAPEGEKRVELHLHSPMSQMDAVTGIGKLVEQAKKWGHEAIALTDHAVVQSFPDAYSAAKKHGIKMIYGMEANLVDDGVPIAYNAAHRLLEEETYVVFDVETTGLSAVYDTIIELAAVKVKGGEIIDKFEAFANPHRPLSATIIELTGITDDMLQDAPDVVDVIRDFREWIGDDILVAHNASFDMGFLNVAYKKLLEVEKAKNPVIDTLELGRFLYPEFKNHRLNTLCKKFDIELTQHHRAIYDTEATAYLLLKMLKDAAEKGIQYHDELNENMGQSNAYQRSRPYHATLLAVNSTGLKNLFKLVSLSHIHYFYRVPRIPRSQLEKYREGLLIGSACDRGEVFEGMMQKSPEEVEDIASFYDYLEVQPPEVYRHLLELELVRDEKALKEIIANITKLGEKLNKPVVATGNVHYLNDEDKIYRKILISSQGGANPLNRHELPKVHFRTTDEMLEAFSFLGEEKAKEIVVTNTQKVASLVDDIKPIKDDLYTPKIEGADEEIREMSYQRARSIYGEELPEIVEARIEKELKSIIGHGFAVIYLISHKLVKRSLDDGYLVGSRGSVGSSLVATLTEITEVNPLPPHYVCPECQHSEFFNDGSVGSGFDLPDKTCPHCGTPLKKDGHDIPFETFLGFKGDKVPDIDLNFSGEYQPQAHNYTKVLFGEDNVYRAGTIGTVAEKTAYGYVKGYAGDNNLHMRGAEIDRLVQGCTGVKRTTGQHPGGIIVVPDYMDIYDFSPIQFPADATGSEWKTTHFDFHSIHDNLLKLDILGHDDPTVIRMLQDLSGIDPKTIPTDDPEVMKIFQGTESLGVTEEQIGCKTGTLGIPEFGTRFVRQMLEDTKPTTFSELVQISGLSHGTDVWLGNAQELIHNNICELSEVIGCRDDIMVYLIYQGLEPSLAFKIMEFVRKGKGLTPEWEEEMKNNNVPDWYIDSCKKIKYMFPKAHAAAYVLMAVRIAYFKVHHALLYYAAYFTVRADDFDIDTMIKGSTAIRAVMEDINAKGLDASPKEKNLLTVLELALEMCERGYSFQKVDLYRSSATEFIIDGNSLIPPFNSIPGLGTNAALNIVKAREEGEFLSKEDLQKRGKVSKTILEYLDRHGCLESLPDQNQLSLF
Chain of Ubiquitin carboxyl-terminal hydrolase 2 (Homo sapiens) (O75604 whole entry, looked up): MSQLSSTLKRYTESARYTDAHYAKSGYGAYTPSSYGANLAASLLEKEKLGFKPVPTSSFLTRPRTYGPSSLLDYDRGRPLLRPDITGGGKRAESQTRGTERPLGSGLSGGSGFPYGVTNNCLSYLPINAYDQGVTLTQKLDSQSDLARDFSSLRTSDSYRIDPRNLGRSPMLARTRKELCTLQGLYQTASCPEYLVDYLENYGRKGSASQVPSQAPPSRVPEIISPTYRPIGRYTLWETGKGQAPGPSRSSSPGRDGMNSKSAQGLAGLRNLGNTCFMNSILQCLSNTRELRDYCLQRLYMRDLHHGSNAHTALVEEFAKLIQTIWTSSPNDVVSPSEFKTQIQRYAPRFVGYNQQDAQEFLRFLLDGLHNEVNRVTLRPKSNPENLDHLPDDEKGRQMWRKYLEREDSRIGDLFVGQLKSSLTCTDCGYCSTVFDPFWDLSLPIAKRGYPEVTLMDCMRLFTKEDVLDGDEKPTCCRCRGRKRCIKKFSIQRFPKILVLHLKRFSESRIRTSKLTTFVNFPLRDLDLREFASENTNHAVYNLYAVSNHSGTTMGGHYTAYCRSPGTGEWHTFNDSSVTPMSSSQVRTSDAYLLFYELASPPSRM
Chain of Tumor susceptibility gene 101 protein (Homo sapiens) (Q99816 whole entry, looked up, the tested form may be a part): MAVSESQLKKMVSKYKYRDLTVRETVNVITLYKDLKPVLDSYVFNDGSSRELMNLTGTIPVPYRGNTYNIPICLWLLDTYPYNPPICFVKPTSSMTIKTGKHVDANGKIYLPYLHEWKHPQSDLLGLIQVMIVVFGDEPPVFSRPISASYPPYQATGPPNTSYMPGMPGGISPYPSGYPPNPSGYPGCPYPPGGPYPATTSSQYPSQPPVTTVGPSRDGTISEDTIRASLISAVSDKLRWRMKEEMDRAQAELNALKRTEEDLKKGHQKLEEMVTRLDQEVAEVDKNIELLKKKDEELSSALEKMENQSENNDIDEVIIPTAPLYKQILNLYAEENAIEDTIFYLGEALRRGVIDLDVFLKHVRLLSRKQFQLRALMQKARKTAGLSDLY

For `C[C@H](Cc1ccccc1)Nc1ncnc2c1ncn2[C@@H]1O[C@H](CO)[C@@H](O)[C@H]1O`, the outcome [1] was “inactive”, the outcome [2] was “inactive” and the Potency [3] was “inactive”. The Potency [4] was “inactive”, the Potency [5] was “inactive” and the Potency [6] was “inactive”. For the same molecule, the outcome [7] was “inactive”, the outcome [8] was “inactive” and the Potency [9] was “inactive”. The outcome [10] was “inactive”, the Potency [11] was “inactive” and the Potency [12] was “inactive”. For the same molecule, the Potency [13] was “inactive”, the outcome [14] was “inactive” and the outcome [15] was “inactive”. The outcome [16] was “inactive”, the outcome [17] was “inactive” and the viability change [17] was 6.66%. For the same molecule, the outcome [18] was “inactive”, the Potency [19] was “inactive” and the Potency [20] was “inactive”. The outcome [21] was “inactive”, the Potency [22] was “inactive” and the Potency [23] was “inactive”. The Potency [24] was “inactive”, the Potency [25] was “inactive” and the outcome [26] was “inactive”. For the same molecule, the outcome [27] was “inactive”, the outcome [28] was “inactive” and the outcome [29] was “inactive”.
